SIRT5 block: inhibitors of human sirtuin-5 desuccinylase; Purified SirT5, succinyl-peptide AMC, trypsin-coupled fluorescence; 1.1% of 330,000 active; AID 652115; inhibition, % at 15 µM; Q9NXA8; in the data active = inhibition above about 15%
Target sequence (Q9NXA8 whole entry, looked up): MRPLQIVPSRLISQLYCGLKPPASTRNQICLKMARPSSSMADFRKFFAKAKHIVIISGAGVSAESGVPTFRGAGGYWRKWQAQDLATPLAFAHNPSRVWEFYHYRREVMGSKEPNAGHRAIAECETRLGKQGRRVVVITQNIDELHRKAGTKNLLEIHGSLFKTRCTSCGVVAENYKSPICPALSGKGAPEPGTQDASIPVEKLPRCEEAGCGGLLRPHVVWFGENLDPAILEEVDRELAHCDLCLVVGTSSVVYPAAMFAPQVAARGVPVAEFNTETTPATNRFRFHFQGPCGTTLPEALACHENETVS
EWS-Fli inh: blocks EWS/Fli oncoprotein-driven transcription; A673 NR0B1-luciferase reporter, viability-normalised; inhibition, % at 12.6 µM; 0.67% of 350,000 active;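 active = mean inhibition of at least 50% after viability correction, with every replicate also passing that limit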;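 note: firefly luciferase signal divided by Alamar Blue viability fluorescence both relative to DMSO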
LGR2 antag: inhibitors of bursicon-induced Drosophila LGR2 receptor cAMP signaling; inhibition, % at 9.99 µM; HEK293 LGR2, CRE-luciferase, bursicon-stimulated, 4 h; 0.35% of 380,000 active;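 active = drop in luminescence signal, shown as inhibition above about 50% in the replicate tests, limit read from the data, passing the limit was not always enough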;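 note: agonist challenge used bursicon conditioned medium at about half maximal strength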
PGC1a acetyl inh: modulators of PGC1a acetylation; AID 651687; inhibition, % at 15.6 µM; U2OS PGC1a acetylation, AlphaScreen anti-acetyl-lysine; with virally co-expressed GCN5 acetyltransferase; 0.17% of 350,000 active;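 active = every replicate shows inhibition of at least 40%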;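 note: 0% = neutral control wells and 100% = positive control wells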
PAX8 reporter: lowers PAX8-driven luciferase in RMG-I cells. inhibition, % at 12.6 µM. AID 652154. RMG-I TPO-luciferase reporter, SteadyGlo, 24 h. 1.2% of 360,000 active;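 active = mean replicate inhibition at least 60% with every replicate also reaching 60%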;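 note: luciferase light reporting Pax8 driven TPO promoter activity; plate controls were median of neutral control wells for no effect and mitoxantrone controls for full effect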
Ecoli rRNA inh: selective bacterial rRNA inhibition in E. coli; 1.6% of 350,000 active; GFP signal change (wild-type ribosome), % (test concentration not listed); E. coli WT GFP vs humanized-ribosome RFP mutants, fluorescence, 24 h; hits give low values; DMSO median 0, no signal -100;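 active = significant combined selectivity score with lowered wild-type GFP, culture density cut under 30%, mutant RFP and density less affected; inactive = any of these conditions unmet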
Numbers without * were called inactive; ? = inconclusive; . = not tested or not shown; ! = not active in a repeat. Shown are actives, neighbours in structure and some others; about 3.4% of the full set was active somewhere.

SMILES	SIRT5 block	EWS-Fli inh	LGR2 antag	PGC1a acetyl inh	PAX8 reporter	Ecoli rRNA inh
O=[N+]([O-])c1ccc(N/N=C/C=C/c2ccco2)cc1	.	-89.1	-2.5	-11.2	-65.7	-39.9*
O=C(NCC[C@@H]1CC[C@@H](NC(=O)C2CCCCC2)[C@@H](CO)O1)c1cnccn1	-3.9	-2.3	-5.8	-9.2	-7.3	-2.2
COc1cc(C(=O)NC(=S)NNC(=O)c2ccc3c(c2)OCO3)cc(OC)c1OC	9.5	21.0	10.7	6.2	-1.2	-23.4*
CC(=O)c1ccc(OCc2cc(C(=O)N3CCCCC3c3cccnc3)no2)cc1 (stereo not given)	-1.5	-73.7	-24.3	.	-161.1	-27.9*
O=C(C[C@@H]1C=C[C@@H](NC(=O)C2CCOCC2)[C@@H](CO)O1)Nc1ccccc1	6.6	-7.8	33.8	-8.8	.	2.3
Cc1nn(-c2ccccc2)nc1C(=O)NN	-5.4	0.1	9.2	4.0	-7.6	0.1
COc1ccc(-c2cc(=Nc3ccc(C(=O)O)cc3)c3cc(C)ccc3o2)cc1	3.4	7.3	52.6*	2.2	-26.0	6.5
O=C(Nc1cccc(NC(=O)c2ccc([N+](=O)[O-])o2)c1)c1ccco1	-3.7	28.8	6.3	.	92.2*	-58.2
CCc1ccc(C(O)c2ncc(-c3cccc(F)c3)[nH]2)cc1 (stereo not given)	.	-16.9	-31.3	-1.5	-26.7	-2.5
C[C@@H]1CN([C@@H](C)CO)C(=O)Cc2cc(NC(=O)CCC(F)(F)F)ccc2O[C@H]1CN(C)Cc1ccc(Oc2ccccc2)cc1	21.8*	12.9	-10.1	-6.1	89.9*	-3.4
COc1ccc(S(=O)(=O)N2C[C@H](O)COC[C@@H]3O[C@H](CC(=O)NCc4ccc(Cl)c(Cl)c4)CC[C@H]32)cc1	4.0	10.2	-7.2	-20.9	12.0	-9.1
O=C(CCc1nc2ccccc2s1)OCC(=O)c1ccc[nH]1	3.0	-0.4	-14.2	4.9	0.8	-26.9*
C[C@@H](NC(=O)C[C@H]1CC[C@@H]2[C@H](COC[C@H](O)CN2Cc2ccc(C(F)(F)F)cc2)O1)c1ccccc1	13.5	-0.8	-19.9	0.8	14.9	0.7
CCCOc1ccc(N/C=C/C(=O)c2ccc(OC)c(OC)c2)cc1	16.7*	-6.1	-16.5	-1.8	16.6	-5.9
N#C[C@@H]1[C@H](c2ccc(C#CC3CCCC3)cc2)[C@@H](CO)N1C(=O)Nc1ccc(F)cc1	2.0	7.6	17.6	-20.6	-2.5	-27.5
C[C@@H]1CN(C)C(=O)c2cc(NS(C)(=O)=O)ccc2O[C@@H]1CN(C)S(C)(=O)=O	.	.	.	.	.	2.4
Cc1ccc(-c2nnc(NCc3nc4ccccc4[nH]3)c3ccccc23)cc1S(=O)(=O)N(C)C	-0.7	26.6	58.2*	2.1	34.7	0.4
Cc1ccccc1Cn1cnc2ccccc2c1=O	-5.1	-5.6	5.8	.	160.1*	-0.5
Cc1ccc(-c2ccc([C@H]3[C@@H](CO)N4CCCCN(C(=O)c5ccc(F)cc5)C[C@H]34)cc2)cc1	-2.3	6.2	-0.5	6.8	73.0*	-59.0
CCCC(=O)Nc1ccc2c(c1)OC[C@@H](C)N(Cc1cncnc1)C[C@@H](C)[C@@H](OC)CN(C)C2=O	2.7	6.3	-14.8	-5.1	-26.8	-1.3
O=C1CSC(c2ccccc2)N1Cc1ccccc1 (stereo not given)	-1.1	4.0	3.0	3.2	12.4	-25.1
C[C@@H]1CN([C@@H](C)CO)C(=O)c2cccc(NC(=O)c3ccncc3)c2O[C@H]1CN(C)C(=O)Nc1ccc(F)cc1	0.7	5.7	4.7	-0.6	-0.1	3.8
Cc1ccc(S(=O)(=O)Nc2ccc3c(c2)CC(=O)N([C@H](C)CO)C[C@H](C)[C@H](CN(C)Cc2ccc(C(F)(F)F)cc2)O3)cc1	.	8.7	-2.3	7.1	22.7	-1.1
O=C(C[C@H]1CC[C@H]2[C@@H](COC[C@H](O)CN2Cc2nccs2)O1)NCc1ccc(Cl)cc1	-0.5	-3.9	-9.0	-0.1	-4.8	-0.8
O=C(Cc1ccccn1)N1CC2(C1)[C@@H](c1ccccc1)[C@H](CO)N2C(=O)c1ccncc1	-0.5	8.2	11.0	-2.2	-5.5	1.3
SMILES	SIRT5 block	EWS-Fli inh	LGR2 antag	PGC1a acetyl inh	PAX8 reporter	Ecoli rRNA inh
COc1cccc(CC(=O)OCC(=O)Nc2nnc(-c3ccccc3)o2)c1	-1.9	1.7	-10.5	10.4	-9.7	-27.3*
CCCc1cc(=O)oc2c3c(cc(OCC(=O)N4CCC(C(=O)O)CC4)c12)OC(C)(C)CC3	-59.0	2.8	-13.6	4.7	.	-14.9
O=C(C[C@H]1C=C[C@H](NC(=O)Cc2ccccn2)[C@H](CO)O1)NCCc1ccccc1	-1.6	.	20.7	1.2	.	0.1
COc1ccc(-c2cc3cc(OC)c(OC)cc3cn2)cc1	.	-108.8	-105.1	1.7	-188.5	-1.7
COc1cccc(NC(=O)Nc2cccn(Cc3ccc(C)cc3)c2=O)c1	-1.8	-0.6	28.8	.	10.0	-28.6*
C[C@@H]1CN([C@H](C)CO)C(=O)CCCn2nncc2CO[C@H]1CN(C)C(=O)Nc1cccc2ccccc12	75.6*	6.0	?	10.3	-0.2	5.2
C=C(C)CN(CC)C(=O)c1ccc(OC2CCN(S(=O)(=O)N(C)C)CC2)cc1	17.0*	-24.2	13.0	0.4	-16.5	-1.4
Fc1cccc(CN2C[C@@H]3N[C@H](C2)[C@@H]3c2ccc(-c3cccc(F)c3)cc2)c1	6.5	-1.4	17.3	99.2*	94.4*	-56.7
Cc1cc(N2CCN(Cc3cn(C)nc3-c3cccc(Cl)c3)CC2)cc(C)n1	-4.5	57.7*	22.3	4.6	12.7	-3.8
COc1ccc(-c2cc3cc4c(cc3cn2)OCO4)cc1	.	-8.1	64.7*	4.7	-74.2	-1.5
COC(=O)CCCCCCC(=O)Nc1ccc(C2OC(CSc3nc4ccccc4s3)CC(c3ccccc3)O2)cc1 (stereo not given)	4.8	10.6	.	-3.5	-6.2	.
COc1ccc(NS(=O)(=O)c2ccc(N3CCCC3)c(NC(=S)Nc3ccc(SC(F)F)cc3)c2)cc1	6.1	3.1	-6.5	-11.9	101.4*	-2.4
C[C@@H]1CCCCO[C@@H](CN(C)Cc2ccc(Cl)c(Cl)c2)[C@@H](C)CN([C@H](C)CO)C(=O)c2cc(NS(=O)(=O)c3ccc(F)cc3)ccc2O1	1.8	-4.8	15.8	-10.1	-2.7	5.5
O=C(O)c1cc(NC(=O)c2cccc(C(=O)Nc3cc(C(=O)O)cc(C(=O)O)c3)c2)cc(C(=O)O)c1	-0.4	-12.9	-3.3	.	-2.3	-0.2
CCNC(=O)C[C@H]1CC[C@@H]2[C@H](COc3ccc(NC(=O)Nc4c(C)noc4C)cc3C(=O)N2C)O1	-1.2	-1.5	6.9	-3.5	-3.1	5.3
O=C1CC(c2ccc3c(c2)OCO3)Sc2nc3ccccc3n21 (stereo not given)	.	.	54.5*	14.9	.	.
CN(C)c1ccc(NC(=S)NCC2CCCO2)cc1 (stereo not given)	.	-25.5	-11.3	.	65.1*	11.0
C[C@@H]1CN([C@@H](C)CO)S(=O)(=O)c2ccc(/C=C/c3ccccc3)cc2O[C@H]1CN(C)Cc1ccc(C(=O)O)cc1	?	-50.1	10.0	7.8	.	-12.8

High-throughput results deposited in PubChem by Broad Institute.
